This is an account of results in PubChem BioAssay (NCATS).

Molecules are shown by their SMILES. “And” between values parts separate entries of the source, which are not always exact repeats. Equal values may be shown once. Inconclusive results are not listed. The source made the active and inactive calls. Calls follow the shape of the dose curve; as a rule, active = well fitted inhibition curve with a large enough effect; inconclusive = small, poorly fitted or top-dose-only effect; inactive = no such curve, though single readings can be large or run the other way.
Potency is read from the fitted curve at half-maximal effect.

The nature of the assay: Confirmatory screen NINDS Rhodamine qHTS for Zika virus inhibitors (AID 1347161). Also: nearly all actives have a fitted effect of over 60% in size. Conditions: purified enzyme assay, Rhodamine110 substrate fluorescence, 15 min; series mostly up to 114 µM; activity change, negative = inhibition: at the top concentration. The source says:
Avindra Nath, Ph.D., National Institute of Neurological Disorders and Stroke (NINDS), Bethesda, MD
Radhakrishnan Padmanabhan, Ph.D., Georgetown University (GU), Washington D.C.
Zika Virus causes congenital defects, including microcephaly and is associated with Guillain-Barre syndrome, eningoencephalitis and myelitis in infected adult. […] Using a target-based approach, we hope to establish a screening paradigm to uncover novel, cell-active NS2B-NS3 protease (Zika Virus) specific inhibitors from NCATS' collection of small molecules using qHTS.
Four assay panel was created to identify potential Zika Virus inhibitors. Namely, (1) GU unlinked NS2B-NS3 AMC tagged protease qHTS, (2) GU unlinked NS2B-NS3 Rhodamine tagged protease qHTS, (3) NINDS linked NS2B-NS3 AMC tagged protease qHTS, (4) NINDS linked NS2B-NS3 Rhodamine tagged protease qHTS. Active compounds were re-acquired and re-screened to confirm inhibition. Inhibitors were further screened against various confirmatory and counterscreens in dose response format.
Early Translation Branch (ETB)
National Center for Advancing Translational Sciences (NCATS), Rockville, MD
National Institute of Health (NIH), Bethesda, Maryland
For the linked assay, Nath lab (NINDS) provided the purified linked NS2B-NS3 protease which is consists of hydrophilic domain of NS2B linked to the NS3 protease domain by a flexible (-[…]-) linker. Control compound aprotinin is obtained from Thermo Scientific (#78432; Waltham, Massachusetts). Rhodamine110 substrate ([N-Cbz]-Nle-Lys-Arg-Arg-Rhod110-Arg-Arg-Lys-Nle-[N-Cbz]) was purchased from either Genscript or Bachem.
1536-well Protease (Rhodamine110 Substrate) Assay:
Briefly, 3 microL of enzyme (25 nM final concentration), in assay buffer (10 mM Tris-HCl pH 8.0 with 0.01% Tween 20) were dispensed into a 1,536-well solid-bottom black plate (Greiner Bio One, Monroe, NC). Twenty-three nL of compounds (final concentration range 7.28 nM to 114 microM) or control Aprotinin (final concentration range 3.47 nM to 114 microM) were transferred via Wako Pin-tool (Wako Automation, Richmond, VA). Samples were incubated (room temperature, protected from light) for 15 minutes followed by a 1 microL Rhodamine110 substrate addition (1.5 microM final concentration). Plates were then immediately read on a ViewLux High-throughput CCD imager (PerkinElmer, Waltham, MA) equipped with FITC fluorescence optics (480(20) nm excitation, 540(25) nm emission), then incubated (room temperature, protected from light) for 15 minutes (~15% conversion). The change in fluorescence intensity over the 15-minute reaction period was normalized against no-inhibitor and no-enzyme controls and the resulting percent inhibition data were fitted to a 4-parameter Hill equation. Aprotinin was used as intraplate control.
Background: In qHTS, concentration-response curves come from the screen itself.
As to `CN(CC(=O)N(Cc1ccc(C2CCCCC2)cc1)c1ccc(C(=O)O)cc1)S(=O)(=O)c1c(F)c(F)c(F)c(F)c1F`, the Potency was 2.78 µM (active).

`CCOc1ccc(C(=O)Nc2ccccc2C(=O)OCc2cc(=O)n3nc(C4CC4)sc3n2)cc1`: the “activity change, negative = inhibition” value was 9.33% (inactive).

Take `CN(Cc1ccc(C(=O)O)cc1)c1ccc(OCc2c(-c3c(Cl)cccc3Cl)noc2C2CC2)nc1C(F)(F)F`: the Potency was 2.21 µM (active).

For the compound `O=C(O)c1c(Br)c(Br)c(Br)c(Br)c1C1c2ccc(O)cc2Oc2cc(O)ccc21`, the Potency is 0.891 µM (active).

For `Cc1cc(S(=O)(=O)Nc2ccc(C(=O)O)cc2)c(C)c(S(=O)(=O)c2ccc(Cl)cc2)c1`, the Potency is 44.7 µM (active).

Regarding `Cc1c(-c2ccc(O)cc2)nn(-c2ccc(O)cc2)c1-c1ccc(OCCN2CCCCC2)cc1`, the “activity change, negative = inhibition” value is 562% (inactive).

With `COc1cc(C2Nc3ccccc3-c3nnc(SCc4ccc(Cl)cc4)nc3O2)ccc1OCC(=O)O` (stereo not given), the Potency is 25.1 µM (active).

Take `NC(Cc1cc(I)c(Oc2cc(I)c(O)c(I)c2)c(I)c1)C(=O)O` (stereo not given): the Potency is 22.4 µM (active).

For the compound `CCOc1nc2cccc(C(=O)OC(C)OC(=O)OC3CCCCC3)c2n1Cc1ccc(-c2ccccc2-c2nn[nH]n2)cc1` (stereo not given), the Potency was 1.24 µM (active).

Regarding `Cc1ccn(-c2cc(Cl)ccc2[C@@H](Oc2cc(-c3ccc(C[C@H](N)C(=O)O)cc3)nc(N)n2)C(F)(F)F)n1`, the Potency is 24.8 µM (active).

Regarding `O=C(O)c1cc(-c2ccc(C(F)(F)F)cc2)nc2n[nH]c(-c3ccccc3)c12`, the Potency is 50.1 µM (active).

On to `Cc1ccc(-c2cc(C(F)(F)F)c(C#N)c(SCC(=O)O)n2)cc1`, for which the Potency was 44.7 µM (active).

For the compound `Cc1cccc(C(=O)Nc2ccc(C(=O)OCc3cc(=O)n4c5c(sc4n3)CCCC5)cc2)c1`, the “activity change, negative = inhibition” value is -10.3% (inactive).

In the case of `O=C(OCC#CCSc1nnc(-c2cccc3ccccc23)o1)c1ccc(C(F)(F)F)cc1`, the “activity change, negative = inhibition” value is -4.35% (inactive).

As for `O=c1c(O)cc(C2Oc3cc(O)cc(O)c3CC2O)cc2c(C3Oc4cc(O)cc(O)c4CC3O)cc(O)c(O)c12` (stereo not given), the Potency was 20 µM (active).

Consider `CC1(COc2ccc(C[C@H]3SC(=O)NC3=O)cc2)CCCCC1`, for which the Potency is 4.4 µM (active).

Turning to `CC(=O)Nc1ccc(S(=O)(=O)O)c2cc(S(=O)(=O)O)c(N=Nc3ccc(N=Nc4ccc(S(=O)(=O)O)cc4)c4ccc(S(=O)(=O)O)cc34)c(O)c12`, the Potency is 2.51 µM (active).

Turning to `COC(=O)c1ccc([C@H]2Nc3ccc(S(=O)(=O)Nc4ccc(C)cc4)cc3[C@H]3C=CC[C@H]32)cc1`, the Potency was 17.8 µM (active).

In the case of `O=C(OCC#CCSc1nnc(-c2cccc3ccccc23)o1)c1sc2ccccc2c1Cl`, the “activity change, negative = inhibition” value is -9.35% (inactive).

Consider `Cc1ccc(NC(=O)c2ccc3c(O)c(S(=O)(=O)c4ccc(Cl)cc4)c(=O)[nH]c3c2)cc1`, for which the Potency is 6.31 µM (active).

In the case of `CN(C)c1cc(CNCC(C)(C)C)c(O)c2c1C[C@H]1C[C@H]3[C@H](N(C)C)C(=O)C(C(N)=O)=C(O)[C@@]3(O)C(=O)C1=C2O`, the “activity change, negative = inhibition” value was 5.87% (inactive).

For `O=C(Nc1cccc(C(=O)OCc2cc(=O)n3c4c(sc3n2)CCCC4)c1)c1ccc(Cl)cc1`, the “activity change, negative = inhibition” value is -15.7% (inactive).

In the case of `O=C(Nc1ccc(C(=O)OCc2cc(=O)n3nc(C4CC4)sc3n2)cc1)c1ccc(F)cc1`, the “activity change, negative = inhibition” value is -2.49% (inactive).

Turning to `CCCc1nn2c(=O)cc(COC(=O)c3ccccc3NC(=O)c3ccc(Cl)cc3)nc2s1`, the “activity change, negative = inhibition” value was 3.58% (inactive).

As for `CC(C)c1nn2c(=O)cc(COC(=O)c3ccc(NC(=O)c4cccs4)cc3)nc2s1`, the “activity change, negative = inhibition” value was 6.65% (inactive).

Consider `O=C(Nc1ccc(C(=O)OCc2cc(=O)n3nc(C4CC4)sc3n2)cc1)c1cccc(F)c1`, for which the “activity change, negative = inhibition” value was -16.5% (inactive).

`O=C(O)c1ccc(C2Nc3ccccc3-c3nnc(SCc4ccc(Cl)cc4)nc3O2)cc1` (stereo not given): the Potency was 15.8 µM (active).

On to `COC(=O)c1ccc(NC(=O)CSc2ccc(-c3sc(-c4ccccc4)nc3C)nn2)cc1`, for which the “activity change, negative = inhibition” value is -13.8% (inactive).

As for `O=C(OC1Cc2c(O)cc(O)cc2OC1c1cc(O)c(O)c(O)c1-c1c(C2Oc3cc(O)cc(O)c3CC2OC(=O)c2cc(O)c(O)c(O)c2)cc(O)c(O)c1O)c1cc(O)c(O)c(O)c1` (stereo not given), the Potency was 20 µM (active).

Consider `Clc1nc2n[nH]nc2nc1Cl`, for which the Potency was 5.62 µM (active).

Consider `O=C(OCC#CCSc1nnc(-c2ccc(F)cc2)o1)c1ccc(F)cc1`, for which the “activity change, negative = inhibition” value was 8.07% (inactive).

As to `O=C(Nc1cc(C(=O)Nc2ccc(S(=O)(=O)O)cc2S(=O)(=O)O)cc(C(=O)Nc2ccc(S(=O)(=O)O)cc2S(=O)(=O)O)c1)Nc1cc(C(=O)Nc2ccc(S(=O)(=O)O)cc2S(=O)(=O)O)cc(C(=O)Nc2ccc(S(=O)(=O)O)cc2S(=O)(=O)O)c1`, the Potency was 2.24 µM (active) and 2 µM (active).

For `COc1ccc(NS(=O)(=O)c2ccc3c(c2)[C@H]2C=CC[C@H]2[C@@H](c2ccc(C(=O)O)cc2)N3)cc1`, the Potency is 3.16 µM (active).

In the case of `CCCCc1nn(-c2ccccc2C(F)(F)F)c(=O)n1Cc1ccc(-c2ccccc2S(=O)(=O)NC(=O)c2sccc2C)cc1`, the Potency was 4.41 µM (active).

For `O=C(OCC#CCSc1nnc(-c2cccc3ccccc23)o1)c1cc(F)c(F)c(F)c1`, the “activity change, negative = inhibition” value was 5.85% (inactive).

Turning to `CC(C)c1nn2c(=O)cc(COC(=O)c3ccc(NC(=O)COc4ccccc4)cc3)nc2s1`, the “activity change, negative = inhibition” value is 4.33% (inactive).

For `O=C(O)c1ccc(NC(=O)c2cn(-c3ccccc3)nc2-c2ccc(Br)cc2)cc1`, the Potency is 6.31 µM (active).

Turning to `C=C1c2c(Cl)ccc(O)c2C(O)=C2C(=O)[C@]3(O)C(O)=C(C(N)=O)C(=O)[C@@H](N(C)C)[C@@H]3[C@@H](O)C12` (stereo not given in full), the Potency was 13.9 µM (active).

On to `O=C(Nc1ccc(C(=O)OCc2cc(=O)n3c4c(sc3n2)CCCC4)cc1)c1cccc(F)c1`, for which the “activity change, negative = inhibition” value is -17.1% (inactive).

On to `O=C(CNc1nnc(-c2ccc([S+](=O)([O-])N3CCCC3)cc2)n1-c1ccccc1)Nc1ccc(C(=O)O)cc1`, for which the “activity change, negative = inhibition” value was 0.877% (inactive).
